# Reference: the supplement of paper PMC6992640
# ± gives the standard deviation of the averaged measurements.
# Assays:
# HCI09 = cells of a triple-negative luminal androgen receptor type breast cancer xenograft; assay: cell viability (% of vehicle); higher = less cytotoxic; settings: 10 µM; 72 h
# HCI11 = cells of an ER-positive luminal breast cancer xenograft; assay: as above; settings: 10 µM; 72 h
# HCI13 = cells of an ER-positive luminal breast cancer xenograft; assay: as above; settings: 10 µM; 72 h
# WHIM2 = cells of a triple-negative basal-like breast cancer xenograft; assay: as above; settings: 10 µM; 72 h
# UCD52 [1] = cells of a triple-negative basal-like breast cancer xenograft; assay: as above; settings: 10 µM; 72 h
# HCI16 = cells of a triple-negative basal-like breast cancer xenograft; assay: as above; settings: 10 µM; 72 h
# HCI01 = cells of a triple-negative basal-like breast cancer xenograft; assay: cell viability of combination (% of vehicle); higher = less cytotoxic; settings: 1 µM; 72 h; partner dose: 10 nM
# Protocol: (§1)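 PDX cells were treated for 72 h with each drug at 1 µM plus carfilzomib (10 nM; 100 nM for WHIM2). Luciferase viability is expressed as percent of vehicle.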
# UCD52 [2] = assay: as above; settings: 1 µM; 72 h; partner dose: 10 nM
# Protocol: as §1
# HCI03 = cells of an ER-positive luminal breast cancer xenograft; assay: cell viability (% of vehicle); higher = less cytotoxic; settings: 10 µM; 72 h
structure (smiles),measurement,setting,value
CCCCc1nc2cc(C=CC(=O)NO)ccc2n1CCN(CC)CC [Pracinostat (SB939)],cell viability,HCI09,56.2 ± 49
same,cell viability,HCI11,6.31
same,cell viability,HCI13,88.1 ± 21
same,cell viability,WHIM2,64.9 ± 4.9
CC(NCc1ccc(OCc2cccc(F)c2)cc1)C(N)=O.CS(=O)(=O)O (stereo not drawn) [Safinamide Mesylate],cell viability,HCI11,161
same,cell viability,HCI13,191 ± 36
same,cell viability,UCD52 [1],190 ± 11
same,cell viability,WHIM2,184 ± 45
COc1ccc(C=CC(=O)Nc2ccccc2C(=O)O)cc1OC [Tranilast],cell viability,HCI11,87.9
same,cell viability,HCI16,108
same,cell viability,UCD52 [1],116 ± 8.9
CNC(=O)c1cc(Oc2ccc(NC(=O)Nc3ccc(Cl)c(C(F)(F)F)c3)c(F)c2)ccn1 [Regorafenib] + CC(C)C[C@H](NC(=O)[C@H](CCc1ccccc1)NC(=O)CN1CCOCC1)C(=O)N[C@@H](Cc1ccccc1)C(=O)N[C@@H](CC(C)C)C(=O)[C@@]1(C)CO1 [Carfilzomib],cell viability of combination,HCI01,74.6
same,cell viability of combination,UCD52 [2],58.6
COC(=O)NC(C(=O)N1CCCC1c1ncc(-c2ccc(-c3ccc(-c4cnc(C5CCCN5C(=O)C(NC(=O)OC)C(C)C)[nH]4)cc3)cc2)[nH]1)C(C)C (stereo not drawn) + CC(C)C[C@H](NC(=O)[C@H](CCc1ccccc1)NC(=O)CN1CCOCC1)C(=O)N[C@@H](Cc1ccccc1)C(=O)N[C@@H](CC(C)C)C(=O)[C@@]1(C)CO1 [Carfilzomib],cell viability of combination,HCI01,70.8
same,cell viability of combination,UCD52 [2],60.4
Cc1nc(-c2ccc(OCC(C)C)c(C#N)c2)sc1C(=O)O [Febuxostat],cell viability,HCI16,191
CC(O)=C(C#N)C(=O)Nc1ccc(C(F)(F)F)cc1 [Teriflunomide],cell viability,HCI11,162
same,cell viability,HCI13,196 ± 48
same,cell viability,HCI16,200
COc1cccc2c1C(=O)c1c(O)c3c(c(O)c1C2=O)CC(O)(C(=O)CO)CC3OC1CC(N)C(O)C(C)O1 (stereo not drawn) [Doxorubicin] + CC(C)C[C@H](NC(=O)[C@H](CCc1ccccc1)NC(=O)CN1CCOCC1)C(=O)N[C@@H](Cc1ccccc1)C(=O)N[C@@H](CC(C)C)C(=O)[C@@]1(C)CO1 [Carfilzomib],cell viability of combination,HCI01,55.4
same,cell viability of combination,UCD52 [2],28.3
"CC=C1NC(=O)C2CSSCCC=CC(CC(=O)NC(C(C)C)C(=O)N2)OC(=O)C(C(C)C)NC1=O (stereo not drawn) [Romidepsin (FK228, depsipeptide)]",cell viability,HCI03,177
same,cell viability,HCI09,77.5 ± 29
same,cell viability,HCI13,66.1 ± 6.7
same,cell viability,WHIM2,34.4 ± 4.2
Cc1c(-c2ccc(O)cc2)n(Cc2ccc(OCCN3CCCCCC3)cc2)c2ccc(O)cc12.Cl [Bazedoxifene HCl] + CC(C)C[C@H](NC(=O)[C@H](CCc1ccccc1)NC(=O)CN1CCOCC1)C(=O)N[C@@H](Cc1ccccc1)C(=O)N[C@@H](CC(C)C)C(=O)[C@@]1(C)CO1 [Carfilzomib],cell viability of combination,HCI01,107
same,cell viability of combination,UCD52 [2],64.4
Nc1ccc2cc3ccc([NH3+])cc3nc2c1.Nc1ccc2cc3ccc([NH3+])cc3nc2c1.O=S(=O)([O-])[O-] [Proflavine Hemisulfate] + CC(C)C[C@H](NC(=O)[C@H](CCc1ccccc1)NC(=O)CN1CCOCC1)C(=O)N[C@@H](Cc1ccccc1)C(=O)N[C@@H](CC(C)C)C(=O)[C@@]1(C)CO1 [Carfilzomib],cell viability of combination,HCI01,78
same,cell viability of combination,UCD52 [2],94
Cc1nc(NC(=O)N2CCCC2C(N)=O)sc1-c1ccnc(C(C)(C)C(F)(F)F)c1 (stereo not drawn) + CC(C)C[C@H](NC(=O)[C@H](CCc1ccccc1)NC(=O)CN1CCOCC1)C(=O)N[C@@H](Cc1ccccc1)C(=O)N[C@@H](CC(C)C)C(=O)[C@@]1(C)CO1 [Carfilzomib],cell viability of combination,HCI01,62.6
same,cell viability of combination,UCD52 [2],42.3
CC(C)(C)c1ccc(C(=O)CCCN2CCC(OC(c3ccccc3)c3ccccc3)CC2)cc1 [Ebastine] + CC(C)C[C@H](NC(=O)[C@H](CCc1ccccc1)NC(=O)CN1CCOCC1)C(=O)N[C@@H](Cc1ccccc1)C(=O)N[C@@H](CC(C)C)C(=O)[C@@]1(C)CO1 [Carfilzomib],cell viability of combination,HCI01,74
same,cell viability of combination,UCD52 [2],59.8
CN1CCN(CCCN2c3ccccc3Sc3ccc(C(F)(F)F)cc32)CC1.Cl.Cl [Trifluoperazine 2HCl] + CC(C)C[C@H](NC(=O)[C@H](CCc1ccccc1)NC(=O)CN1CCOCC1)C(=O)N[C@@H](Cc1ccccc1)C(=O)N[C@@H](CC(C)C)C(=O)[C@@]1(C)CO1 [Carfilzomib],cell viability of combination,HCI01,76.2
same,cell viability of combination,UCD52 [2],59.5
COc1cc2nccc(Oc3ccc(NC(=O)NC4CC4)c(Cl)c3)c2cc1C(N)=O [Lenvatinib (E7080)] + CC(C)C[C@H](NC(=O)[C@H](CCc1ccccc1)NC(=O)CN1CCOCC1)C(=O)N[C@@H](Cc1ccccc1)C(=O)N[C@@H](CC(C)C)C(=O)[C@@]1(C)CO1 [Carfilzomib],cell viability of combination,HCI01,97.9
same,cell viability of combination,UCD52 [2],38.2
CCCCCCCCOc1ccccc1C(=O)Nc1ccc(C(=O)OCC[N+](C)(CC)CC)cc1.[Br-] [Otilonium Bromide] + CC(C)C[C@H](NC(=O)[C@H](CCc1ccccc1)NC(=O)CN1CCOCC1)C(=O)N[C@@H](Cc1ccccc1)C(=O)N[C@@H](CC(C)C)C(=O)[C@@]1(C)CO1 [Carfilzomib],cell viability of combination,HCI01,81.5
same,cell viability of combination,UCD52 [2],67
COc1cc2nccc(Oc3ccc(NC(=O)C4(C(=O)Nc5ccc(F)cc5)CC4)cc3)c2cc1OC.O=C(O)CC(O)C(=O)O [Cabozantinib malate (XL184)] + CC(C)C[C@H](NC(=O)[C@H](CCc1ccccc1)NC(=O)CN1CCOCC1)C(=O)N[C@@H](Cc1ccccc1)C(=O)N[C@@H](CC(C)C)C(=O)[C@@]1(C)CO1 [Carfilzomib],cell viability of combination,HCI01,77
same,cell viability of combination,UCD52 [2],57.2
CCOC(=O)c1c(CSc2ccccc2)n(C)c2cc(Br)c(O)c(CN(C)C)c12.Cl [Arbidol HCl] + CC(C)C[C@H](NC(=O)[C@H](CCc1ccccc1)NC(=O)CN1CCOCC1)C(=O)N[C@@H](Cc1ccccc1)C(=O)N[C@@H](CC(C)C)C(=O)[C@@]1(C)CO1 [Carfilzomib],cell viability of combination,HCI01,76.6
same,cell viability of combination,UCD52 [2],58.5
Cc1ccc(C(=O)N(CCCN)C(c2nc3cc(Cl)ccc3c(=O)n2Cc2ccccc2)C(C)C)cc1 (stereo not drawn) + CC(C)C[C@H](NC(=O)[C@H](CCc1ccccc1)NC(=O)CN1CCOCC1)C(=O)N[C@@H](Cc1ccccc1)C(=O)N[C@@H](CC(C)C)C(=O)[C@@]1(C)CO1 [Carfilzomib],cell viability of combination,HCI01,88.6
same,cell viability of combination,UCD52 [2],42.9
CCCCCCCCc1ccc(CCC(N)(CO)CO)cc1.Cl [Fingolimod (FTY720)] + CC(C)C[C@H](NC(=O)[C@H](CCc1ccccc1)NC(=O)CN1CCOCC1)C(=O)N[C@@H](Cc1ccccc1)C(=O)N[C@@H](CC(C)C)C(=O)[C@@]1(C)CO1 [Carfilzomib],cell viability of combination,HCI01,77.3
same,cell viability of combination,UCD52 [2],61.5
C=CC(=O)Nc1cc(Nc2nccc(-c3cn(C)c4ccccc34)n2)c(OC)cc1N(C)CCN(C)C + CC(C)C[C@H](NC(=O)[C@H](CCc1ccccc1)NC(=O)CN1CCOCC1)C(=O)N[C@@H](Cc1ccccc1)C(=O)N[C@@H](CC(C)C)C(=O)[C@@]1(C)CO1 [Carfilzomib],cell viability of combination,HCI01,59.8
same,cell viability of combination,UCD52 [2],53.7
COc1ccc2c(O[C@H]3CC4C(=O)N(C)CCCC/C=C\[C@H]5C[C@@]5(C(=O)NS(=O)(=O)C5CC5)NC(=O)[C@@H]4C3)cc(-c3nc(C(C)C)cs3)nc2c1C (stereo partly drawn) [Simeprevir] + CC(C)C[C@H](NC(=O)[C@H](CCc1ccccc1)NC(=O)CN1CCOCC1)C(=O)N[C@@H](Cc1ccccc1)C(=O)N[C@@H](CC(C)C)C(=O)[C@@]1(C)CO1 [Carfilzomib],cell viability of combination,HCI01,82.7
same,cell viability of combination,UCD52 [2],62.5
COC(=O)C12CCC(C)(C)CC1C1C(=O)C=C3C4(C)C=C(C#N)C(=O)C(C)(C)C4CCC3(C)C1(C)CC2 (stereo not drawn) [Bardoxolone methyl] + CC(C)C[C@H](NC(=O)[C@H](CCc1ccccc1)NC(=O)CN1CCOCC1)C(=O)N[C@@H](Cc1ccccc1)C(=O)N[C@@H](CC(C)C)C(=O)[C@@]1(C)CO1 [Carfilzomib],cell viability of combination,HCI01,158
same,cell viability of combination,UCD52 [2],28.1
